Assay outcomes (PubChem)
Compounds with a hit are over-represented: about 21% of the library has one in this group of screens.
HCV inh – HCV inhibition. Huh7.5.1 HCVcc-Cre infection, luciferase reporter, 44 h. Potency, µM (titrated, usually from 41.8 µM), actives largely listed as inhibitors. hit rate 3.4% among 340,000. AID 651820
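Infectious HCV cell culture screen: compound-treated cells (1,000/well, pre-plated 4 h) are infected with HCVcc-Cre at roughly 0.5 moi and grown 44 h. Infection is quantified by luciferase signal after 15 min substrate incubation at room temperature.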
Shiga toxin inh – blocks Shiga toxin action in Vero cells; Vero cells, Shiga toxin protein synthesis inhibition reporter; inhibition, % at 38.7 µM; hit rate 9.2% among 290,000; AID 2315; in the data active = inhibition mostly above about 28%, no sharp cut-off; inactive = mostly below about 43%
CHX counter – affects cycloheximide protein synthesis inhibition readout, counter-screen; cell reporter, cycloheximide protein synthesis inhibition counterscreen; max response, %; hit rate 12% among 300,000; in the data active = max response mostly above about 13%, no sharp cut-off; inactive = mostly below about 14%; note: read at 38.3 µM for the half of the compounds with a filed dose
Pf growth 48h – P. falciparum growth inhibition at 48 hours (one generation). P. falciparum luciferase growth in erythrocytes, 48 h. Potency, µM (top dose mostly 28.7 µM), hits mostly inhibitors. hit rate 5.9% among 310,000. AID 504832
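Cell-based growth assay: transgenic P. falciparum expressing firefly luciferase, cultured in red cells within RPMI 1640 containing 0.5% w/v Albumax, 24 mM bicarbonate and gentamycin. A drop in luciferase activity indicates inhibition.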
Pf growth 96h – P. falciparum growth inhibition at 96 hours. P. falciparum luciferase reporter growth, 96 h. Potency, µM (series often up to 28.7 µM), hits mostly inhibitors. hit rate 6.9% among 320,000. AID 504834
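Readout is luminescence from an integrated firefly luciferase in P. falciparum. Red cells, 2% hematocrit and 0.05% parasitemia final, were cultured with compound through two parasite generations (96 hours) at 37 C, 5% CO2.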
AMA1 RON2 block – inhibitors of Plasmodium falciparum AMA1-RON2 interaction. Potency, µM (top dose mostly 58.2 µM), actives largely listed as inhibitors. AID 720542. hit rate 0.2% among 360,000. AlphaScreen AMA1-biotinylated RON2 peptide binding; note: nearly all actives have a fitted effect of over 45% in size
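AMA1 (3D7) with his tag at 25 nM final met compounds first, then biotinylated RON2 peptide at 25 nM; detection used donor plus acceptor beads, 10 µg/mL apiece, read by AlphaScreen after 30 min at room temperature.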
Of the large screens only hits and unclear results are named; the others gave an inactive call. Unless noted, calls come from the whole dose curve; as a rule, active = well fitted curve in the direction sought with a large enough effect; inconclusive = small, poorly fitted or top-dose-only effect, or another doubt; inactive = no such curve, though single readings can be large; an effect the other way counts as inactive or inconclusive.

O=C(Nc1c[nH]c2c(Cl)cccc2c1=O)N1CCN(c2ccccn2)CC1	CHX counter 15.6, Pf growth 96h inconclusive
COc1ccccc1C(=O)NC(=O)Nc1c(C)cc(C)cc1C	HCV inh 13µM
COc1cc(/C=C2\C(=O)N(C)C(=S)N2C)ccc1O	none
COc1ccc(N(CC(=O)Nc2cccc(C(F)(F)F)c2)S(C)(=O)=O)cc1	CHX counter active
O=C(c1ccc(COc2ccc(Cl)cc2)o1)N1CCN(Cc2ccc3c(c2)OCO3)CC1	HCV inh 8.9µM (no result: Pf growth 96h)
C[C@@H](NC(=O)c1nc[nH]c1C(=O)NCC(=O)OCc1ccccc1)c1ccccc1	none
c1cncc(-c2nc(NCc3ccco3)c3ccccc3n2)c1	HCV inh 10µM, Pf growth 48h 11.7µM
COc1cc(C(=O)NCc2nnc(SCC(=O)NC3CCCC3)o2)cc(OC)c1OC	Pf growth 96h 8.3µM
Cc1ccc(OCCNC(=O)C(=O)NCc2ccco2)cc1	none
O=C(OCc1ccc([N+](=O)[O-])cc1)C1CC(=O)N(Cc2ccccc2)C1 (stereo not drawn)	none (no result: Shiga toxin inh, CHX counter, Pf growth 48h, Pf growth 96h)
CC(C)=CCCN1CCC(NC(=O)C(O)(c2ccccc2)C2CCCC2)CC1 (stereo not drawn)	none (no result: HCV inh, Pf growth 48h, Pf growth 96h, AMA1 RON2 block)
CCc1cccc(CN2CCC(CNC(=O)Nc3ccc(Cl)cc3)CC2)c1	Pf growth 48h 4.7µM, Pf growth 96h inconclusive
CC(OC(=O)c1cccc(S(=O)(=O)N(C)C)c1)C(=O)NCC(=O)Nc1ccc(F)c(F)c1F (stereo not drawn)	none (no result: Shiga toxin inh, CHX counter, Pf growth 48h, Pf growth 96h)
O=S(=O)(c1cc(Cl)ccc1Cl)N1CCN(Cc2ccc3c(c2)OCO3)CC1	Pf growth 96h 10µM (no result: Pf growth 48h)
COc1ccc2oc(=N)c(C(=O)Nc3ccc(Cl)cc3)cc2c1	Pf growth 96h inconclusive (no result: Shiga toxin inh)
CN1/C(=C\C(=O)C[n+]2ccc3ccccc3c2)C(C)(C)c2ccccc21	HCV inh inconclusive, Pf growth 48h inconclusive, Pf growth 96h 1.04µM
COc1ccc(S(=O)(=O)Nc2noc3ccccc23)cc1	Pf growth 96h inconclusive
O=C(NCCC1=CCCCC1)NC1CCCCC1	Shiga toxin inh 72, CHX counter 45
CC(=O)Nc1cccc(Oc2ccc3c(c2)C(=O)NC3=O)c1	CHX counter 22 (no result: Shiga toxin inh)
Cc1cc(C)c(C)c(OCC(=O)O/N=C(\N)c2ccncc2)c1	HCV inh inconclusive, Pf growth 48h inconclusive
O=C(COc1ccccc1[N+](=O)[O-])N/N=C/C=C/c1ccco1	none
COc1ccccc1N(C)S(=O)(=O)c1ccc(C)c(C(=O)NCc2ccccn2)c1	Pf growth 48h 10µM, Pf growth 96h inconclusive (no result: Shiga toxin inh, CHX counter)
O=C(Cn1nnc2ccccc2c1=O)NCC1CCC(C(=O)O)CC1 (stereo not drawn)	none
CN1CC(c2ccccc2)C2(SC(=S)N(Cc3ccco3)C2=O)C12C(=O)Nc1ccccc12 (stereo not drawn)	HCV inh 7.1µM, Pf growth 48h 12µM (no result: Pf growth 96h)
COc1ncccc1-c1ccc2nncn2c1	none (no result: HCV inh, Shiga toxin inh, CHX counter, Pf growth 48h, Pf growth 96h)
CN(/N=C/c1c[nH]c2ccccc12)c1cnn(-c2ccc(F)c(Cl)c2)c(=O)c1Cl	none (no result: Pf growth 48h)
Oc1ccccc1Nc1nc(NCC2CCCO2)c2ccccc2n1 (stereo not drawn)	HCV inh inconclusive, Pf growth 48h 2.3µM, Pf growth 96h inconclusive
Oc1cc2ccccc2nc1-c1ccccc1Cl	Pf growth 48h 7.38µM, Pf growth 96h inconclusive
CCCCCCSc1cccc(-c2nc3ccc(Cl)cn3c2NCc2ccccc2)c1	HCV inh inconclusive, Pf growth 48h 7.38µM, Pf growth 96h inconclusive (no result: Shiga toxin inh, CHX counter)
O=C(CSc1nc2c(c(=O)n1-c1ccc(Br)cc1)SCC2)Nc1nccs1	Pf growth 48h inconclusive
Cc1cccc(NC2=NCCCS2)c1	Pf growth 96h inconclusive
O=C(O)C(Cc1c[nH]c2ccccc12)N1C(=O)C2C3c4ccccc4C(c4ccccc43)[C@@H]2C1=O (stereo partly drawn)	Pf growth 96h inconclusive
CN(C(=O)CCN1C(=O)/C(=C/c2ccccc2)SC1=S)C1CCS(=O)(=O)C1 (stereo not drawn)	Pf growth 48h inconclusive, Pf growth 96h 2.6µM
Fc1ccc(CNCc2ccccc2Cl)cc1	none
O=C1N/C(=N\N=C\c2cccs2)SC1Cc1cccc(Cl)c1 (stereo not drawn)	HCV inh inconclusive, Pf growth 48h 13µM
O=C(CCNC(=O)c1ccccc1Cl)Nc1nc2ccc(F)cc2s1	none (no result: Shiga toxin inh, CHX counter)
CC[C@@H]1CC2=C(C(=O)OC(C)(C)O2)[C@H](c2ccc(Cl)cc2)O1	none (no result: HCV inh, Shiga toxin inh, CHX counter, Pf growth 48h, Pf growth 96h)
NC(=O)c1ccsc1NC(=O)CCc1ccccc1	CHX counter 44 (no result: Shiga toxin inh)
O=C(Nc1nnc(Cc2ccc(F)cc2)s1)Nc1ccccc1F	Pf growth 96h 12µM
CC1CCCCN1S(=O)(=O)c1ccc(C(=O)Nc2nnc(-c3ccccn3)o2)cc1 (stereo not drawn)	none
Cc1ccc(-c2nc(C(=O)NCCCN3CCOCC3)cc3c2[nH]c2ccccc23)cc1	HCV inh 11µM, Pf growth 48h 5.9µM, Pf growth 96h 6.6µM
CCN1CC(CN(C)Cc2cn(-c3ccc(C)cc3)nc2-c2cccc(C)c2)CC1=O (stereo not drawn)	Pf growth 48h 10µM, Pf growth 96h inconclusive
CC(C)n1nc(C(=O)Oc2ccc(Cl)cc2)c2ccccc2c1=O	Pf growth 96h inconclusive
O=C1c2[nH]nc(-c3ccccc3O)c2C(c2cccc(O)c2)N1Cc1ccco1 (stereo not drawn)	HCV inh inconclusive, Pf growth 96h inconclusive
CCN(CC)c1ccc(/C=N/Nc2ccc(C)cc2)c(O)c1	Pf growth 96h inconclusive, AMA1 RON2 block inconclusive
O=C(O)Cn1nncc1-c1ccc(C(F)(F)F)cc1	none (no result: HCV inh, Shiga toxin inh, CHX counter, Pf growth 48h, Pf growth 96h)
Cc1ccc(Cl)cc1N1CCN(Cc2nnnn2Cc2ccco2)CC1	Pf growth 96h 8.3µM
CC1=CN2C(=N)/C(=C/c3ccc(Sc4ccc(C)cc4)o3)C(=O)N=C2S1	Shiga toxin inh active, CHX counter 23.1, Pf growth 48h inconclusive, Pf growth 96h inconclusive
CC[C@]12c3[nH]c4ccc(OC)cc4c3CCN1C(=O)C(CC(=O)NC(C)(C)C)C[C@@H]2C(=O)N1CCN(C(=O)c2ccco2)CC1 (stereo partly drawn)	none (no result: Shiga toxin inh, CHX counter, Pf growth 48h, Pf growth 96h)
N#CCCCCN1CCCC1	none
CC1(C(=O)O)CCN1C(=O)c1cccc(C(F)(F)F)c1 (stereo not drawn)	none (no result: HCV inh, Shiga toxin inh, CHX counter, Pf growth 48h, Pf growth 96h)
Cc1ccc(NC(=O)c2cc3c(=O)oc4ccc(C)cc4c3s2)nc1	none (no result: HCV inh, AMA1 RON2 block)
Cc1ccnc(NC(=O)c2c(O)c3ccccc3n(C)c2=O)c1	Shiga toxin inh 71, CHX counter 51 (no result: HCV inh, AMA1 RON2 block)
Cc1ccc(OC(=O)CCC(=O)Nc2ccc(C(N)=O)cc2)cc1	none (no result: Shiga toxin inh, CHX counter, Pf growth 48h, Pf growth 96h)
Cc1ccccc1C1c2[nH]c3ccccc3c2CCN1Cc1cccn1-c1ncccn1 (stereo not drawn)	HCV inh inconclusive, Pf growth 48h inconclusive
CC(C)c1ccc(NC(=O)CCN2C(=O)[C@@H]3Cc4ccccc4CN3C2=O)cc1	Pf growth 48h inconclusive, Pf growth 96h inconclusive
O=C(COc1ccc(S(=O)(=O)N2CCCCC2)cc1)N1CCCCCC1	Pf growth 48h inconclusive, Pf growth 96h 13µM
